Records with an inconclusive call do not appear. Activity calls are given as the source filed them. Calls follow the shape of the dose curve; as a rule, active = well fitted inhibition curve with a large enough effect in the main read-out, with a control signal flat (not every such curve was filed as active); inconclusive = small, poorly fitted or top-dose-only effect, or effect the other way, or a change in a side signal; inactive = no such curve, though single readings can be large or run the other way.
Potency is read from the fitted curve at half-maximal effect.

The test is described as follows: Nrf2 qHTS screen for inhibitors: Validation (AID 493153). Particulars: A549 ARE-Fluc reporter, 18-24 h; Potency: luciferase luminescence; viability change: measured here: cytotoxicity max response; luciferase luminescence, at 46.1 µM (top of the series). An excerpt: NIH Molecular Libraries Probe Production Network [MLPCN] NIH Chemical Genomics Center [NCGC] MLPCN Grant: R03-MH092170-01 Assay Provider: Shyam Biswal, Johns Hopkins University Assay Overview: Nrf2 is a transcription factor that maintains cellular redox homoestasis and protects cells from xenobiotics. Nrf2 binds to the antioxidant response element (ARE) to induce gene expression of a broad spectrum of genes that encode for antioxidants. […] Finding a small molecule that act as an inhibitor of Nrf2 function would represent a novel therapeutic target that could lead to improvement in survival of patients undergoing chemo- and/or radio- therapy. 1. Shibata, T., et al., Genetic Alteration of Keap1 Confers Constitutive Nrf2 Activation and Resistance to Chemotherapy in Gallbladder Cancer. Gastroenterology, 2008. 2. Sjoblom, T., et al., The consensus coding sequences of human breast and colorectal cancers. Science, 2006. 314(5797): p. 268-74.
Assay Protocol Summary: A concentration-response assay was performed with A549 ARE_Fluc cells which are suspended in 5% FBS OPTI-MEM. Five uL were dispensed into 1536-well white TC-treated plate using the Kalypsys dispenser to achieve a density of 5000 cells/well in all columns except column 1. The plate is incubated at 37deg C at 5% CO2 for 2 hours before 23 nL of compounds are added with the Kalypsys pin tool equipped with a 1,536-pin array containing 10-nL slotted pins (FP1S10, 0.457-mm diameter, 50.8 mm long; V&P Scientific). The control compounds Budesonide and Staurosporine are both added at a concentration of 2mM and Budesonide is also added as a 1:10 titration, starting at 200uM, to achieve dose-response. After an 18-24 hour incubation at 37deg C at 5% CO2, 5ul of medium is added to column 1. Afterwards 1ul of 5x of CellTiter-Fluor (Promega) is added to every well. The plate is then incubated at 37deg C at 5% CO2 for 30 minutes before they are read on the ViewLux (Perkin Elmer) for a fluorescent read Ex=405(10)/Em=525(10) for a 3 second exposure, 2x binning, and high gain. Then 3 uL of 3x BugLite is dispensed into all wells and the plate is incubated at ambient room temperature for 15 minutes. Afterwards another ViewLux read is performed using the clear filter to get a luminescent read with the settings of 40 second exposure, 2x binning, and high gain. Cytotoxicity is assessed through the first fluorescent read and then biochemical activity against Nrf2 is measured in the luminescent read.
Take `Nc1nc2[nH]c(=O)cnc2c(=O)[nH]1`: the viability change is -3.53% and the Potency result was “inactive”.
On to `NC(=O)c1ncn([C@@H]2O[C@H](CO)[C@@H](O)[C@H]2O)n1`, for which the Potency entry is “inactive” and the viability change was 7.17%.
Turning to `Brc1c(Br)c(Br)c2n[nH]nc2c1Br`, the viability change was -14.6% and the Potency is 18.4 µM (active).
`Nc1nc2ccc(Cl)cc2c2nc(-c3ccco3)nn12`: the viability change worked out at 11.1% and the Potency entry is “inactive”.
With `O=[N+]([O-])c1ccc(O[C@@H]2O[C@H](CO)[C@@H](O)[C@H](O)[C@H]2F)c([N+](=O)[O-])c1`, the Potency entry is “inactive” and the viability change was -9.61%.

These data come from PubChem BioAssay (NCATS).
